{"source": "PubChem BioAssay (Tox21)", "note": "Calls of active or inactive are those of the source. The call rests on the fitted dose curve; in most records, active means well fitted curve in the direction sought with a large enough effect in the repeat runs; inconclusive means weak or mixed curves; inactive means flat fitted curve, though single readings scatter."}
{"experiment": "qHTS assay to test for compound auto fluorescence at 590 nm (red) in HepG2 cell free culture (AID 720684)", "conditions": "cell-free medium autofluorescence, red 540/590 nm; series mostly up to 91.3 µM", "from_the_text": "U.S. Tox21 Program National Center for Advancing Translational Sciences [NCATS] NIH Chemical Genomics Center [NCGC] U.S. Environmental Protection Agency [EPA] National Institutes of Environmental Health Sciences [NIEHS] National Toxicology Program [NTP] U.S. Food and Drug Administration [FDA] Tox21 Assay Overview: Compound auto fluorescence often interferes with screening of the compound library against various biological targets and signaling pathways. Some of these compounds may have fluorophoric properties. Such properties may interfere with the assay outputs resulting in false positives and/or negatives. To decrease such complications and ensure the compound activities are relevant in terms of biological response, the Tox21 10K compound library was screened for auto fluorescence. From the fluorophores used as reporter signals in our screening assays, the auto fluorescence equivalencies of compounds against three fluorophores have been evaluated: Triamterene, Fluorescein and Rose Bengal sodium for blue, green and red fluorescence, respectively. The fluorescence intensities were measured using Excitation/Emission wavelengths at 405/460nm, 485/535nm and 540/590nm for blue, green and red labels, respectively. This assay includes the red fluorescence data.\nTox21 Assay Protocol Summary: 5 uL of culture medium (MEM containing 10% FBS) per well was dispensed into black wall/clear bottom 1536-well plates using a Multidrop Combi Dispenser (ThermoFisher Scientific, Waltham, MA). After 23 nL compound or DMSO vehicle was transferred into assay plate by a pintool work station (Kalypsys, San Diego, CA), fluorescence intensities in the assay plates were measured by an Envision (PerkinElmer, Shelton, CT) plate reader using three labels for measuring blue, green and red fluorescence at […] 460, 535 and 590nm respectively."}
{"molecule": "CC1CCCCC1NC(=O)Nc1ccccc1", "note": "(stereo not given)", "outcome": "inactive"}
{"molecule": "Cc1ncc(CNC(=O)N(CCCl)N=O)c(N)n1", "outcome": "inactive"}
{"molecule": "CCN(CC)C(C)C(=O)c1ccccc1", "note": "(stereo not given)", "outcome": "inactive"}
{"molecule": "O=NN1CCN(N=O)CC1", "outcome": "inactive"}
{"molecule": "O=[N+]([O-])c1cccc(O)c1", "outcome": "inactive"}
{"molecule": "CC(C)NCC(O)c1ccc(N)c(C#N)c1", "note": "(stereo not given)", "outcome": "inactive"}
{"molecule": "Nc1cc2c3c(c1)C(c1ccccc1)=N[C@@H](NC(=O)c1cccnc1)C(=O)N3CC2", "outcome": "inactive"}
{"molecule": "CN1CCN(C(=O)O[C@H]2c3nccnc3C(=O)N2c2ccc(Cl)cn2)CC1", "outcome": "inactive"}
{"molecule": "C[N+](=O)[O-]", "outcome": "inactive"}
{"molecule": "[O]=[Cd]", "outcome": "inactive"}
{"molecule": "CCOC(=O)NC(=S)Nc1ccccc1NC(=S)NC(=O)OCC", "outcome": "inactive"}
{"molecule": "CCCCOC(=O)c1ccccc1C(=O)O", "outcome": "inactive"}
{"molecule": "O=[N+]([O-])c1ccc(CBr)cc1", "outcome": "inactive"}
{"molecule": "CCC(=O)c1ccccc1", "outcome": "inactive"}
{"molecule": "CC(C)CC#N", "outcome": "inactive"}
{"molecule": "CCC1(c2ccccc2)C(=O)N=C(O)NC1=O", "note": "(stereo not given)", "outcome": "inactive"}
{"molecule": "C(CCOCC1CO1)COCC1CO1", "note": "(stereo not given)", "outcome": "inactive"}
{"molecule": "CC(C)(C)C(=O)C(Oc1ccc(Cl)cc1)n1cncn1", "note": "(stereo not given)", "outcome": "inactive"}
{"molecule": "OCCSCSCCO", "outcome": "inactive"}
{"molecule": "CSc1nc(N=[N+]=[N-])nc(NC(C)C)n1", "outcome": "inactive"}
{"molecule": "Cc1coc2c1CCC(C)C2", "note": "(stereo not given)", "outcome": "inactive"}
{"molecule": "Nc1ccccc1Cl", "outcome": "inactive"}
{"molecule": "CCc1cc2c(s1)-n1c(C)nnc1CN=C2c1ccccc1Cl", "outcome": "inactive"}
{"molecule": "CCC/C(=N\\OCC)C1=C(O)CC(CC(C)SCC)CC1=O", "note": "(stereo not given)", "outcome": "inactive"}
{"molecule": "CCCCCCBr", "outcome": "inactive"}
{"molecule": "COc1cc(OC)nc(Sc2cccc(Cl)c2C(=O)O)n1", "outcome": "inactive"}
{"molecule": "CCOP(=S)(OCC)Oc1ncn(-c2ccccc2)n1", "outcome": "inactive"}
{"molecule": "CCOP(=O)(OCC)OP(=O)(OCC)OCC", "outcome": "inactive"}
{"molecule": "CCC(C)(C)c1cc(-n2nc3ccccc3n2)c(O)c(C(C)(C)CC)c1", "outcome": "inactive"}
{"molecule": "C=C(C)[C@@H]1CC=C(C=O)CC1", "outcome": "inactive"}
{"molecule": "CC(C)COP(=O)(OCC(C)C)OCC(C)C", "outcome": "inactive"}
{"molecule": "CCOP(=S)(OCC)Oc1cc(-c2ccccc2)on1", "outcome": "inactive"}
{"molecule": "CCN(CC)C(=O)[C@@H]1C=C2c3cccc4[nH]cc(c34)C[C@H]2N(C)C1", "outcome": "inactive"}
{"molecule": "O=[N+]([O-])c1cccc2c([N+](=O)[O-])cccc12", "outcome": "inactive"}
{"molecule": "Cc1ncc2n1-c1ccc(Cl)cc1C(c1ccccc1F)=NC2", "outcome": "inactive"}
{"molecule": "NC1=NC(=O)C(c2ccccc2)O1", "note": "(stereo not given)", "outcome": "inactive"}
{"molecule": "CCOC(=O)CP(=O)(OCC)OCC", "outcome": "inactive"}
{"molecule": "O=[N+]([O-])c1cccc2cccnc12", "outcome": "inactive"}
{"molecule": "COC(=O)c1ccccc1S(=O)(=O)NC(=O)Nc1nc(C)cc(C)n1", "outcome": "inactive"}
{"molecule": "CCN(CC)c1nc(C)cc(OP(=S)(OC)OC)n1", "outcome": "inactive"}
